Measured values from the supplement of paper PMC12669032.

Tests used:
Assay in all cases: growth AUC relative to DMSO control (median of replicates) (fraction); higher = more growth (less inhibition), active = hit call of the paper
Settings in all cases: 20 µM; 24 h;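 active = AUC reduced over 20% with Padj below 0.05 in at least 2 of 3 replicates; inactive = otherwise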
[1] = system: Coprococcus comes
How it was run: (§1)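 Area under the growth curve was normalised to the plate median of solvent-only wells, or to row and column medians on the industrial chemical plate. Growth curves came from anaerobic gut bacterial monocultures in mGAM at 37 °C, seeded at OD600 0.05 with 20 µM compound (1% DMSO), and read at OD600 hourly for 24 h with the minimum OD set to 0. The value is the median of three biological replicates grown on separate days.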

[2] = system: Escherichia coli ED1a
How it was run: as §1

[3] = system: Escherichia coli IAI1
How it was run: as §1

[4] = system: Eubacterium rectale
How it was run: as §1

[5] = system: Fusobacterium nucleatum subsp. animalis
How it was run: as §1

[6] = system: Lactobacillus gasseri
How it was run: as §1

[7] = system: Lactobacillus paracasei
How it was run: as §1

[8] = system: Odoribacter splanchnicus
How it was run: as §1

[9] = system: Parabacteroides distasonis
How it was run: as §1

[10] = system: Parabacteroides merdae
How it was run: as §1

[11] = system: Roseburia intestinalis
How it was run: as §1

[12] = system: Streptococcus salivarius
How it was run: as §1

Measured: growth AUC

CC(C)N(C)S(=O)(=O)NC(=O)c1cc(-n2c(=O)cc(C(F)(F)F)n(C)c2=O)c(F)cc1Cl
inactive: [1] 1.03 | [2] 1.02 | [3] 1 | [4] 1.01 | [5] 0.98 | [6] 1.02 | [7] 1.04 | [8] 0.99 | [9] 1.08 | [10] 1 | [11] 1.03 | [12] 0.998

O=C(Cc1ccccc1)N/C(=N\OCC1CC1)c1c(C(F)(F)F)ccc(F)c1F
active: [9] 0.612
inactive: [1] 1.01 | [2] 0.983 | [3] 0.972 | [4] 1.03 | [5] 0.937 | [6] 0.842 | [7] 0.946 | [8] 0.911 | [10] 0.877 | [11] 0.976 | [12] 0.968

CC(CCl)OP(=O)(OC(C)CCl)OC(C)CCl (mixture of isomers)
inactive: [1] 0.999 | [2] 0.973 | [3] 0.984 | [4] 1.08 | [5] 1.08 | [6] 0.851 | [7] 1.01 | [8] 1.01 | [9] 0.94 | [10] 0.976 | [11] 0.967 | [12] 1.01

C[C@@H](Oc1ccc(Cl)cc1Cl)C(=O)O
inactive: [1] 0.967 | [2] 1.02 | [3] 1.02 | [4] 1.17 | [5] 1.07 | [6] 0.906 | [7] 0.949 | [8] 0.98 | [9] 0.964 | [10] 1.01 | [11] 0.927 | [12] 0.919

Clc1cc(Cl)c(Cl)cc1Cl
inactive: [1] 0.971 | [2] 1.02 | [3] 1.04 | [4] 0.986 | [5] 1.15 | [6] 0.973 | [7] 0.991 | [8] 1.01 | [9] 1.05 | [10] 0.998 | [11] 0.962 | [12] 0.935

CCOC(=O)CC(SP(=O)(OC)OC)C(=O)OCC (stereo unspecified)
inactive: [1] 1 | [2] 0.97 | [3] 0.976 | [4] 1.09 | [5] 0.893 | [6] 0.883 | [7] 0.973 | [8] 0.913 | [9] 0.902 | [10] 0.975 | [11] 0.997 | [12] 1.01

O=C(O)C(F)(F)C(F)(F)C(F)(F)C(F)(F)C(F)(F)C(F)(F)C(F)(F)C(F)(F)F
inactive: [1] 1.01 | [2] 1.01 | [3] 1.01 | [4] 0.99 | [5] 1 | [6] 1 | [7] 1.03 | [8] 1.07 | [9] 1.18 | [10] 1.01 | [11] 0.975 | [12] 0.998

CCSC(=O)N(CC)C1CCCCC1
inactive: [1] 0.988 | [2] 0.987 | [3] 1.03 | [4] 1.01 | [5] 1.01 | [6] 1.2 | [7] 1 | [8] 0.975 | [9] 1.07 | [10] 1.03 | [11] 1.07 | [12] 0.948

ClCC(Br)CBr (stereo unspecified)
inactive: [1] 1 | [2] 0.985 | [3] 0.996 | [4] 0.994 | [5] 0.995 | [6] 0.916 | [7] 0.995 | [8] 1.02 | [9] 1 | [10] 0.996 | [11] 1 | [12] 0.973

Cc1cccc(C)c1N(Cn1cccn1)C(=O)CCl
inactive: [1] 0.992 | [2] 0.976 | [3] 0.952 | [4] 1.09 | [5] 1.1 | [6] 0.928 | [7] 0.997 | [8] 1.06 | [9] 1.01 | [10] 0.963 | [11] 0.935 | [12] 0.999

Cc1nnc(-c2ccccc2)c(=O)n1N
inactive: [1] 1 | [2] 1 | [3] 0.995 | [4] 0.993 | [5] 0.998 | [6] 0.931 | [7] 0.972 | [8] 1.06 | [9] 1 | [10] 1.02 | [11] 0.97 | [12] 1.06

Oc1ccc(Cl)cc1
inactive: [1] 0.989 | [2] 0.967 | [3] 0.951 | [4] 0.921 | [5] 0.941 | [6] 0.968 | [7] 1 | [8] 1.01 | [9] 1.05 | [10] 0.988 | [11] 0.972 | [12] 0.984

CCOP(=O)(OCC)Oc1ccc(S(C)(=O)=O)cc1
inactive: [1] 1.01 | [2] 0.98 | [3] 0.977 | [4] 1.13 | [5] 0.996 | [6] 1 | [7] 0.976 | [8] 1 | [9] 1.11 | [10] 1.03 | [11] 0.974 | [12] 1.02

CNC(=O)ON=C(CSC)C(C)(C)C
inactive: [1] 0.968 | [2] 1.01 | [3] 1 | [4] 0.981 | [5] 1.01 | [6] 1.03 | [7] 0.985 | [8] 0.983 | [9] 1.02 | [10] 1.02 | [11] 1.02 | [12] 1.02

CC(C)(C)N(NC(=O)c1ccc(Cl)cc1)C(=O)c1ccccc1
inactive: [1] 0.995 | [2] 1.01 | [3] 1.01 | [4] 1 | [5] 0.913 | [6] 1.09 | [7] 1.1 | [8] 0.988 | [9] 0.96 | [10] 0.97 | [11] 1.08 | [12] 0.987

O=C(Nc1ccccc1-c1ccc(Cl)cc1)c1cccnc1Cl
inactive: [1] 1 | [2] 0.981 | [3] 1.01 | [4] 0.968 | [5] 0.956 | [6] 1.08 | [7] 0.972 | [8] 0.86 | [9] 0.839 | [10] 0.998 | [11] 1.01 | [12] 1.01

Oc1ccc(Cc2ccc(O)cc2)cc1
inactive: [1] 0.968 | [2] 1.03 | [3] 0.979 | [4] 1.09 | [5] 0.987 | [6] 1.04 | [7] 0.962 | [8] 0.942 | [9] 0.89 | [10] 0.994 | [11] 0.999 | [12] 0.966

C=CC1(C)OC(=O)N(c2cc(Cl)cc(Cl)c2)C1=O (stereo unspecified)
inactive: [1] 0.982 | [2] 0.979 | [3] 0.967 | [4] 0.956 | [5] 0.991 | [6] 1.1 | [7] 0.878 | [8] 0.982 | [9] 0.98 | [10] 0.982 | [11] 0.973 | [12] 1.02

COP1(=S)OCc2ccccc2O1 (stereo unspecified)
inactive: [1] 1 | [2] 0.991 | [3] 1 | [4] 1.08 | [5] 1.12 | [6] 0.945 | [7] 0.997 | [8] 1.04 | [9] 1.05 | [10] 0.999 | [11] 0.943 | [12] 1.01

CCOP(=S)(OCC)SCSCC
inactive: [1] 0.985 | [2] 0.987 | [3] 0.956 | [4] 1.17 | [5] 0.99 | [6] 0.97 | [7] 0.952 | [8] 0.984 | [9] 0.921 | [10] 0.947 | [11] 0.962 | [12] 1.02

Cc1ccccc1C(=O)Nc1cccc(OC(C)C)c1
inactive: [1] 1.02 | [2] 0.991 | [3] 1 | [4] 0.953 | [5] 0.955 | [6] 1.06 | [7] 1.01 | [8] 1.03 | [9] 1.04 | [10] 0.974 | [11] 1.01 | [12] 0.988

CCN(Cc1ccc(Cl)nc1)/C(=C/[N+](=O)[O-])NC
inactive: [1] 0.959 | [2] 1.04 | [3] 0.987 | [4] 0.948 | [5] 0.928 | [6] 0.966 | [7] 0.992 | [8] 0.95 | [9] 1.04 | [10] 0.989 | [11] 1 | [12] 1

COC(=O)c1cc(Oc2ccc(Cl)cc2Cl)ccc1[N+](=O)[O-]
inactive: [1] 0.993 | [2] 0.985 | [3] 0.982 | [4] 1.11 | [5] 0.975 | [6] 0.933 | [7] 0.928 | [8] 0.934 | [10] 0.958 | [11] 0.891 | [12] 1.02
active: [9] 0.449
